# Assay results as given in PubChem BioAssay.
# Calls of active or inactive are those of the source. Unless noted, no rule for the calls is given here.
# What was measured:
# [1] = tested on: Wnt5a (protein binding on small-molecule microarray); experiment: small molecules binding Wnt5a protein – biophysical, small-molecule microarray, 635/667 nm fluorescence, primary screen (AID 1142); details: 635 nm fluorescence, higher = more signal;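 also: fluorescence read at 667 nm with signal to noise per printed feature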
# [2] = ATP-based viability of Huh7 replicon cells – cell-based, CellTiter-Glo luminescence, basal, 48 h, cytotoxicity control for HCV replication inhibitor project, primary screen (AID 1143); details: higher = more signal, called active from +8 up or from −8 down;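 also: Huh7 hepatoma cells carrying a hepatitis C replication reporter with no stimulus; test concentration not given here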
# [3] = Pseudomonas biofilm growth suppression – PAO1 strain, BacTiter-Glo luminescence, LB-PBS, primary screen (AID 1144); details: P. aeruginosa PAO1 biofilm, 12 h, higher = more signal
# [4] = basal CRE-LacZ reporter activity in PC12 – cell-based, unstimulated, primary screen (AID 1145); details: no forskolin, luminescence, 4.5 h, higher = more signal, called active from +8 up or from −8 down
# [5] = forskolin-driven CRE-LacZ activity in PC12 – cell-based, CRE-LacZ reporter, forskolin-stimulated, primary screen (AID 1146); details: luminescence, 4.5 h, higher = more signal, called active from +8 up or from −8 down;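 also: PC12 cells with 6xCRE LacZ reporter stimulated by forskolin 10 µM; beta-galactosidase reporter signal reflecting CREB driven transcription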
# [6] = biological target: Streptavidin (Streptomyces avidinii) (UniProt P22629); experiment: compounds binding control protein streptavidin – biophysical, small-molecule microarray, 635/667 nm fluorescence, artefact control for SMM compound annotation, primary screen (AID 1147); details: higher = more signal;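 also: signal reflects streptavidin binding to arrayed compounds as a control protein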
# Sequence of Streptavidin (Streptomyces avidinii) (P22629 whole entry, looked up): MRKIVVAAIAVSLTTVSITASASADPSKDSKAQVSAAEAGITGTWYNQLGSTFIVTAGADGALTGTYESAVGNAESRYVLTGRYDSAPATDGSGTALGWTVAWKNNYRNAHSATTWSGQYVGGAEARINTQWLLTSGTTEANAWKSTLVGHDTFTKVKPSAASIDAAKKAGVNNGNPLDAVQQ
# [7] = probe aInhba binding on compound microarray – biochemical, small-molecule microarray, 635/667 nm fluorescence, primary screen (AID 1148); details: higher = more signal;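 also: score merges 667nm spot fluorescence with signal-to-noise for antibody binding to printed compounds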
# Torsin-1A (Homo sapiens) [8] = biological target: Torsin-1A (Homo sapiens) (UniProt O14656); experiment: TOR1A wild-type binding on microarray – cell lysate, small-molecule microarray, lysate, 635/667 nm, primary screen (AID 1149); details: COS7 hTOR1A-WT lysate, 635 nm fluorescence, higher = more signal
# Sequence of Torsin-1A (Homo sapiens) (O14656 whole entry, looked up): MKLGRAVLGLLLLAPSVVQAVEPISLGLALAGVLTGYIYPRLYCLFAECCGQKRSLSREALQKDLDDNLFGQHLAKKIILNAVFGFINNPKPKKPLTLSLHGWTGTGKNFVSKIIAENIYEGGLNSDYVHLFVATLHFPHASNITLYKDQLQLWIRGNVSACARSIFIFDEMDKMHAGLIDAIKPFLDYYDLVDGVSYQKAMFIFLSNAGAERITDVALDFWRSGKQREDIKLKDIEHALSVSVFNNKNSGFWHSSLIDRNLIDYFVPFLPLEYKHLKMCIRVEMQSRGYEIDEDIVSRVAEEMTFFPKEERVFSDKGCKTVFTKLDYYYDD
# Torsin-1A (Homo sapiens) [9] = biological target: Torsin-1A (Homo sapiens) (UniProt O14656); experiment: torsin A mutant lysate binding on microarrays – cell lysate, small-molecule microarray, COS7 lysate, 635/667 nm fluorescence, primary screen (AID 1150); details: COS7 hTOR1A mutant lysate, 635 nm fluorescence, higher = more signal;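 also: score pools 667 nm emission and signal to noise measuring lysate protein binding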
# [10] = tested on: Sonic hedgehog protein (Shh); experiment: Sonic hedgehog microarray binding compounds – biochemical, small-molecule microarray, 635/667 nm fluorescence, primary screen (AID 1151); details: 635 nm fluorescence, higher = more signal;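 also: Shh protein binding to compounds spotted on small-molecule microarray slides; score combines spot fluorescence intensity with signal-to-noise across triplicate slides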
# [11] = optical density shifts of acrAB sulA E. coli – strain DRC41, OD650, 48 h, E. coli filamentation inducer project, primary screen (AID 1152); details: higher = more signal, called active from +8 up or from −8 down;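 also: E. coli MC1000 strain DRC41 lacking acrAB efflux pump and sulA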
# [12] = probe aLefty1 binding on compound microarray – biochemical, small-molecule microarray, 635/667 nm fluorescence, primary screen (AID 1153); details: higher = more signal;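 also: score merges spot fluorescence with signal-to-noise ratio from the scanned slide images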
# [13] = plasmodial surface anion channel blockers, osmotic lysis – cell-based, P. falciparum Indochina, OD700, 1 h, primary screen (AID 1154); details: P. falciparum Indochina infected RBC osmotic lysis, higher = more signal, called active from +8 up or from −8 down
# [14] = plasmodial surface anion channel blockers, osmotic lysis – cell-based, P. falciparum Indochina, OD700, 2 h, primary screen (AID 1155);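 also: lysis reports solute entry through the parasite surface anion channel PSAC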; details: P. falciparum Indochina infected erythrocytes, higher = more signal, called active from +8 up or from −8 down
# [15] = changes in parasitized red cell lysis, either direction – P. falciparum Indochina, OD700, 3 h, PSAC antagonist project, primary screen (AID 1156); details: P. falciparum-infected erythrocytes, osmotic lysis, higher = more signal, called active from +8 up or from −8 down
# [16] = plasmodial surface anion channel blockers, osmotic lysis – cell-based, P. falciparum Indochina, OD700, 18 h, primary screen (AID 1157); details: P. falciparum Indochina infected erythrocytes, osmotic lysis OD700, 18 h; higher = more signal, called active from +8 up or from −8 down
# [17] = S6 kinase pathway phospho-S6 level changes – cell-based, A549, cytoblot, luminescence, serum-stimulated, primary screen (AID 1158); details: 5 h, higher = more signal;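 also: serum-stimulated A549 lung adenocarcinoma cells; signal is phosphorylated S6 detected by cytoblot immunostaining with HRP secondary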
# [18] = biological target: NADPH oxidase 2 (Homo sapiens) (UniProt P04839); experiment: compounds shifting NOX2 Amplex Red fluorescence – cell-based, HEK293-NOX2, PMA-stimulated, NOX inhibitor project, primary screen (AID 1159); details: 45 min, higher = more signal, called active from +8 up or from −8 down; also: test concentration not given here
# Sequence of NADPH oxidase 2 (Homo sapiens) (P04839 whole entry, looked up): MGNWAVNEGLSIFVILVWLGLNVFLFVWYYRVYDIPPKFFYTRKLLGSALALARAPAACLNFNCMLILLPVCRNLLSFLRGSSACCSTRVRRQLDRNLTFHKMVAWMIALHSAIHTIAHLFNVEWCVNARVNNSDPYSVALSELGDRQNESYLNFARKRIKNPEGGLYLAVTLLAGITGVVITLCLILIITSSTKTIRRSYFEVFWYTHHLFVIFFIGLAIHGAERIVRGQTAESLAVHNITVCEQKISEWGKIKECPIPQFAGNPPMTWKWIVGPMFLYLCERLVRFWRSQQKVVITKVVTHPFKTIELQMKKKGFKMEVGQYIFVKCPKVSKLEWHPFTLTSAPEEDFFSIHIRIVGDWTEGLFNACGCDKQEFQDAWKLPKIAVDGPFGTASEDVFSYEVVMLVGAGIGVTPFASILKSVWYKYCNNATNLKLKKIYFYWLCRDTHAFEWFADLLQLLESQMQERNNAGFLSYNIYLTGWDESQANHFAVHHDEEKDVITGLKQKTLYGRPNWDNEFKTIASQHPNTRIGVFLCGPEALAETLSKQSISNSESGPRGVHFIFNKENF
# [19] = biological target: NADPH oxidase 4 (Homo sapiens) (UniProt Q9NPH5); experiment: compounds shifting NOX4 Amplex Red fluorescence – cell-based, HEK293-NOX4, tetracycline-induced, NOX inhibitor project, primary screen (AID 1160); details: HEK293-NOX4, Amplex Red H2O2 fluorescence, 45 min; higher = more signal, called active from +8 up or from −8 down
# Sequence of NADPH oxidase 4 (Homo sapiens) (Q9NPH5 whole entry, looked up): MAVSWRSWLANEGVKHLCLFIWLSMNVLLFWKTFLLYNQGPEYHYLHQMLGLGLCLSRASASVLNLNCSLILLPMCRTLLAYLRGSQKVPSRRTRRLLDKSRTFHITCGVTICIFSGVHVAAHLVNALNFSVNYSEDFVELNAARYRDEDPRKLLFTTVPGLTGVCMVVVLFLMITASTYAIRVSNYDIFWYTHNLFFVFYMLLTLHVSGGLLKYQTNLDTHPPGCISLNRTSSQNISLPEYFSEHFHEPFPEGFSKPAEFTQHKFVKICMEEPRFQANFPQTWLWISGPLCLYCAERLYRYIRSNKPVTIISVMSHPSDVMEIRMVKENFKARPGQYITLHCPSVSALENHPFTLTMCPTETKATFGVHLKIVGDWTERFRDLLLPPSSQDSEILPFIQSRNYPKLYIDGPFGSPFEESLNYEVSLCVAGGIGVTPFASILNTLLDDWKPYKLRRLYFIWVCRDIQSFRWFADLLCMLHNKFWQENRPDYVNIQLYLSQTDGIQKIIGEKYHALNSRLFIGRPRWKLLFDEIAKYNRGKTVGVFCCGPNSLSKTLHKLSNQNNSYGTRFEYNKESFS
# [20] = biological target: NADPH oxidase 5 (Homo sapiens) (UniProt Q96PH1); experiment: compounds shifting NOX5 Amplex Red fluorescence – cell-based, HEK293-NOX5, NOX inhibitor project, primary screen (AID 1161); details: HEK293-NOX5, ionomycin, 45 min, higher = more signal
# Sequence of NADPH oxidase 5 (Homo sapiens) (Q96PH1 whole entry, looked up): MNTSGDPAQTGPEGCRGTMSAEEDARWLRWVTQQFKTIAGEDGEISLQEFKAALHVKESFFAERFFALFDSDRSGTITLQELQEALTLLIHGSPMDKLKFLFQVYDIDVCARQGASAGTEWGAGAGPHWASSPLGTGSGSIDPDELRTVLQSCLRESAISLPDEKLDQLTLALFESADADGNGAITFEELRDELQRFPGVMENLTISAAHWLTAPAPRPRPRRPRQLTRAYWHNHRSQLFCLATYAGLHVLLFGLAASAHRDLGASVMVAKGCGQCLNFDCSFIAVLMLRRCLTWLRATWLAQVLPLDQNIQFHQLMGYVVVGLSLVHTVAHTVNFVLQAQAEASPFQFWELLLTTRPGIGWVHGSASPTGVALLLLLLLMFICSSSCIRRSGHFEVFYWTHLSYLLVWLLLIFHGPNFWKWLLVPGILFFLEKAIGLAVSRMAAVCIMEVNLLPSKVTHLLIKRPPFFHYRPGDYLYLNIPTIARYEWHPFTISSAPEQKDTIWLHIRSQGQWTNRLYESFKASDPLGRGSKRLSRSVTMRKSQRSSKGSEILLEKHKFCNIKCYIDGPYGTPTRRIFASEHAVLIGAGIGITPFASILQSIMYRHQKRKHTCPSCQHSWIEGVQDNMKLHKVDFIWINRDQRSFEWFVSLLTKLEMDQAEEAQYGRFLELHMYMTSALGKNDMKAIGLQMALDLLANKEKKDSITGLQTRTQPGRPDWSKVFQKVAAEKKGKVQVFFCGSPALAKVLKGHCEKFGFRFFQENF
Structure (SMILES),composite z-score [1],z-score [2],z-score [3],z-score [4],z-score [5],composite z-score [6],composite z-score [7],composite z-score (Torsin-1A (Homo sapiens) [8]),composite z-score (Torsin-1A (Homo sapiens) [9]),composite z-score [10],z-score [11],composite z-score [12],z-score [13],z-score [14],z-score [15],z-score [16],z-score [17],z-score [18],z-score [19],z-score [20]
COC(=O)CC=C[C@@H](C)[C@@H](C=NO[C@@H](C)c1cn([C@H](CO)Cc2ccccc2)nn1)OC,-0.251,-0.323 (inactive),-0.54 (inactive),0.597 (inactive),0.0826 (inactive),0.303,-0.128,0.652,0.278,0.469,-0.64 (inactive),-0.275,-0.762 (inactive),-1.66 (inactive),-0.726 (inactive),-1.8 (inactive),1.32,-0.374 (inactive),0.173 (inactive),0.874
CCN1C(=O)[C@H]2[C@H]3[C@H](O)[C@H](O)CC(=O)[C@@H]3CC[C@H]2C1=O,0.0774,0.213 (inactive),-0.402 (inactive),-0.293 (inactive),-0.69 (inactive),0.253,-0.0719,-0.109,0.344,0.694,0.0972 (inactive),-0.149,-0.0937 (inactive),-0.0275 (inactive),-0.403 (inactive),-0.138 (inactive),-0.108,-1.19 (inactive),0.1 (inactive),0.0328
CO[C@H]1COC(=O)CC=C[C@@H](C)[C@H](NS(=O)(=O)c2ccc(C)cc2)COC(=O)CCC[C@@H]1C,0.118,-0.279 (inactive),-0.365 (inactive),-1.13 (inactive),-0.198 (inactive),0.439,-0.239,0.815,0.819,0.417,-0.643 (inactive),-0.062,-0.669 (inactive),-1.56 (inactive),-0.883 (inactive),-1.62 (inactive),-0.56,-0.255 (inactive),0.987 (inactive),0.428
COc1ccc(COC(=O)NN=C2C[C@@H](O)[C@@H](O)[C@@H]3[C@@H]4C(=O)N(c5cccc(Oc6ccccc6)c5)C(=O)[C@@H]4CC[C@@H]23)cc1,-0.365,-0.201 (inactive),0.791 (inactive),2.15 (inactive),0.087 (inactive),0.519,-0.162,0.574,-0.101,-1.38,-0.367 (inactive),0.347,4.54 (inactive),1.2 (inactive),1.28 (inactive),0.181 (inactive),-0.313,1.32 (inactive),0.56 (inactive),1.02
COCCNC(=O)OCC1CCCC2(CC(OC(=O)NCc3ccc4c(c3)OCO4)CC(CCC(=O)N[C@@H](C)C(=O)OC)O2)O1 (stereo not given in full),-0.0558,-0.773 (inactive),-0.0785 (inactive),-0.0755 (inactive),0.468 (inactive),0.303,-0.205,0.308,0.551,1.5,-0.982 (inactive),0.0341,-1.19 (inactive),0.276 (inactive),0.0971 (inactive),0.296 (inactive),-0.472,1.1 (inactive),1.29 (inactive),0.89
C#CCCCON=C1[C@H]2CCn3c(=O)n(-c4ccccc4)c(=O)n3[C@H]2[C@H](O)[C@@H]2O[C@H]12,0.0823,-0.146 (inactive),0.423 (inactive),-0.112 (inactive),0.462 (inactive),-0.126,-0.23,0.494,1.27,0.504,0.555 (inactive),-0.19,0.116 (inactive),-1.22 (inactive),0.43 (inactive),-2.27 (inactive),3.11,-0.858 (inactive),0.137 (inactive),0.607
O=C1CCCC=C1C(O)CCOC(c1ccccc1)(c1ccccc1)c1ccccc1 (stereo not given),-0.263,-1.32 (inactive),1.33 (inactive),-0.344 (inactive),1.57 (inactive),-0.328,-0.128,-0.981,-0.0854,0.489,-1.03 (inactive),-0.0969,1.52 (inactive),-0.349 (inactive),-0.205 (inactive),-0.217 (inactive),-0.0632,1.69 (inactive),-1.48 (inactive),-0.832
COc1cccc([C@@H]2Oc3ccc(OC)cc3C(=O)[C@H]2O)c1,0.115,-4.86 (inactive),-1.15 (inactive),5.45 (inactive),-0.344 (inactive),2.33,-0.152,0.496,0.42,0.813,-0.542 (inactive),-0.101,4.92 (inactive),-0.384 (inactive),1.13 (inactive),-1.28 (inactive),2.08,-2.25 (inactive),-1.51 (inactive),-1.77
O=C(NN=C1C[C@@H](O)[C@@H](O)[C@@H]2[C@@H]3C(=O)N(C4CCCCC4)C(=O)[C@@H]3CC[C@@H]12)OCc1ccccc1,-0.03,0.0845 (inactive),1.15 (inactive),1.79 (inactive),0.0171 (inactive),-0.225,-0.384,0.205,-0.0666,-0.364,0.536 (inactive),-0.407,4.15 (inactive),0.586 (inactive),0.228 (inactive),0.229 (inactive),-0.146,-0.457 (inactive),-0.223 (inactive),0.118
